In article PMC4242493, “Sequence specificity incompletely defines the genome-wide occupancy of Myc”:
Over roughly 33,000 sequences, “normalized occupancy” has its median near 0.075; the highest 2% begin near 0.095. This is one part of a sample in which the highest values are shown more often than they occur.

Biological target: MaxL homodimer (Homo sapiens, UniProt P61244 1-160)
Assay: universal protein-binding microarray (PBM); PBS-based mixture, 10 nM His-tagged protein dimer, 2% milk, 200 ng/uL BSA, 50 ng/uL salmon testes DNA, 0.02% TX-100; detection with Alexa 488 anti-His antibody;; high values mean tight binding
Details: protein: recombinant; tags: C-terminal His-tag (pET21a); chain copies: 2; dsDNA, one strand shown
Summary of the method: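 A His-tagged protein dimer at 10 nM was incubated on Agilent 4 x 44 K arrays of the 'all 10-mer' universal design, then labelled with 10 ng/μL fluorophore-conjugated anti-His antibody and scanned on a GenePix 4400A. A fluorescence intensity was assigned to each 8-mer. Binding occupancy is each such intensity normalised to that of the highest-ranked one.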

MaxL homodimer, sequence (P61244 whole entry): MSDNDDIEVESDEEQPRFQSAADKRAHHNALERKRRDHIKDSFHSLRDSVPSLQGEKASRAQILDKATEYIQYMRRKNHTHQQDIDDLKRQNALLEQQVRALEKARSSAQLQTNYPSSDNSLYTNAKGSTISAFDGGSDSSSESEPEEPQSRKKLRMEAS

Sequence	binding signal [normalized occupancy]
AAAGCGCG	0.0769
AATGTGCA	0.0888
ACACCAGT	0.0764
AGATGACT	0.0724
AGAACGTG	0.1
CTCGTGTC	0.0959
GGTCTTGA	0.0779
ACCATGTC	0.0794
ACGTTGAA	0.083
TATGCGGA	0.0786
CCAATTGG	0.0757
CTAATGTC	0.0828
CACGCTCG	0.0939
CACGCATA	0.0976
ACGTGAAC	0.0842
ACCGTACA	0.0768
AATTACAG	0.0778
AACATCGC	0.0768
CATCTGTC	0.0856
CACGTGTA	0.536
GAGTGCAC	0.082
CGCATCAG	0.0761
CCGTGGTC	0.074
AGGTGGTG	0.0873

Sequence	binding signal [normalized occupancy]
CACCCACG	0.0964
ACATATGA	0.0952
AACGATGA	0.0771
GGCGTTCA	0.0718
CACATGAC	0.129
CCTTAGCC	0.0725
CTCAATCA	0.0801
ACGCACGC	0.109
AGTCACAG	0.0732
ATTAAAGA	0.0773
ACATGCGC	0.109
CACGTGAG	0.245
ATGTGTGC	0.0957
CATGCACG	0.101
GACATTGA	0.078
CATTCGCA	0.078
ATATGCCG	0.0773
CCCCAAAA	0.0734
ATTTGAGA	0.0896
CACGCGCA	0.135
AGGCGTTA	0.0751
GACATGCC	0.0968
CAAAATGG	0.0769
CAACATGC	0.094

Sequence	binding signal [normalized occupancy]
CATCACGG	0.0829
ACATGAAC	0.0866
CCACGAGG	0.182
CATACATA	0.0846
CGGCATCA	0.0791
GCTACCAA	0.0737
AGATGCAC	0.0867
AGGTGGTC	0.0855
TCATTGCA	0.0829
AGATGTGC	0.0825
AGCACGCT	0.104
CCTCGTGA	0.125
AATAAGTA	0.0754
ATGCATCA	0.0872
GTCGTGGA	0.0856
ATCACATC	0.0862
CCGTGCCC	0.0733
ACCTCATC	0.0736
CATATGGC	0.0994
AAACATGA	0.0907
AGGCTACA	0.0725
CTCCATGA	0.0798
AAAATTAG	0.0735
ACACATAC	0.0823

Sequence	binding signal [normalized occupancy]
GATCATGC	0.101
GACGCCTC	0.0726
CAGGCATC	0.0725
ACACGCGG	0.143
ACACGAGG	0.144
ACGTGGGA	0.0998
CATGTACC	0.0843
AAATGCAG	0.0778
ACCACACA	0.085
ACGCCGCG	0.0773
AACCCATA	0.0815
AACACGCA	0.0915
TCTGTTAA	0.0739
CAATGTGG	0.097
CAGTCAGG	0.0732
ATGTGCAC	0.0959
CGTGATCC	0.0811
ATGAGTAC	0.0839
CAACCCAC	0.082
AGCCATGA	0.0819
CGCACGCA	0.0894
AACGTGCA	0.109
CTTGCGTA	0.0773
TGATAGAA	0.0854

Sequence	binding signal [normalized occupancy]
CTGAATCC	0.0737
AACACATA	0.0823
GACGTTTA	0.0757
ATGCATGA	0.0997
AGGTGTTG	0.0828
GATGCTCC	0.0753
CCTTAACA	0.0794
ACGTGGGC	0.1
GTGTGTCA	0.0887
GGGCATGA	0.087
AAACTCAT	0.0797
ACATACAG	0.0868
CTTTCTGC	0.0723
ACGCACAT	0.0968
AAATGCTA	0.0773
CCACCTTC	0.0757
AGTGATGG	0.0766
CAGGTGTC	0.0839
CTCATGGA	0.0927
CGCGCGTA	0.0797
AGTAGTGG	0.0787
ATATGTGA	0.0878
GAAATCAA	0.075
ACCACGCG	0.187

Sequence	binding signal [normalized occupancy]
GCGCACGA	0.093
AGAGTTTG	0.073
AATGCATA	0.0839
CCTTGCGA	0.0752
CACATGAG	0.109
ATTCAGTA	0.0734
CGGCGTGC	0.0923
GAGCGTGC	0.0887
CGTGTGGA	0.0865
ACAGATCT	0.0745
CATGTCTC	0.0933
AGCATGTC	0.1
GCATATGC	0.0998
TACCTTGA	0.0849
ACGCTGAC	0.0735
CACGTTCC	0.096
TATAAGAA	0.0821
CAGGTGGC	0.0954
ACAGGTGC	0.0832
CAATGAGC	0.074
CTGCGTGA	0.0818
AATGCGAG	0.0746
ATCGTGTG	0.0889
AGATGCGC	0.077

Sequence	binding signal [normalized occupancy]
AGTTGCAT	0.0779
AACGAGTA	0.077
CCCATGAG	0.0921
CCCACCCC	0.0962
TTAGTAAA	0.0726
CATGCCAG	0.0874
CACCCATG	0.1
CGAAAGCA	0.0741
CATGTGGA	0.157
CAACGTTG	0.083
TCTTCGCA	0.0796
CTACCACA	0.0867
CCCGCGGG	0.0758
AACGCGAC	0.0746
TCCCTCCA	0.075
ACGGGACA	0.0774
ACCATATG	0.118
AACGTTAG	0.0732
GGACGTTA	0.0789
AATCGTTA	0.0761
ATATGGCA	0.098
AATGCTTC	0.0816
ACGCGCGC	0.0821
ACACGATA	0.0824

Sequence	binding signal [normalized occupancy]
CCGTGAGA	0.0755
GTCATCGA	0.0798
ACGCGTAA	0.0882
AGACGTTA	0.0775
CCCGTGAA	0.0812
ACTCATGG	0.0945
CCCATGCG	0.138
CCCCTAAC	0.0774
CCATGGAC	0.0837
CACGAGCC	0.0812
AATTCGAG	0.0732
ACACGTTG	0.128
AACATCCA	0.0849
GACAAGCC	0.0728
CGCGTGAA	0.105
CTATGGGA	0.0764
CCACATTC	0.0852
GGGTGGGA	0.085
CTCATGTA	0.0936
ATCGTGGA	0.084
GCATTAGC	0.0727
CGTGTGAC	0.0871
GACCTTAC	0.0765
ACAATGAA	0.0787

Sequence	binding signal [normalized occupancy]
TCAGCTGA	0.0752
AGCACATA	0.0807
AACATGAG	0.0999
CAGGTGCG	0.0849
CCCATGAA	0.0827
CCACGTGG	0.971
AGTTTTAT	0.0775
CTATGCAG	0.0757
AATGCATG	0.1
ATATGCCA	0.0822
AGACTTGG	0.0722
ACTGCTTC	0.0747
CCCGTGAC	0.0826
TGCGTGAA	0.0808
CACACATA	0.0896
CGTACACA	0.0813
CCTCGTGC	0.133
ACGGCATA	0.0754
CCGTTTGA	0.0729
GTCACCTA	0.0725
ACATGTTA	0.0993
CGTGGTCC	0.0896
GAGACATC	0.0756
GACATGCA	0.0909

Sequence	binding signal [normalized occupancy]
ATACTGGC	0.0812
ACATGCCA	0.0967
ACAGGTGG	0.0985
AATATGGC	0.0866
ATTCCACG	0.0964
AAGGCATA	0.0742
TGAATCCA	0.0757
ATTGAACG	0.082
CTGCTCTC	0.0736
CCCCACGA	0.0848
CACGAGTC	0.0906
ACACGCTC	0.0924
GACGTGAC	0.0813
ATCGCGTC	0.0719
AACAAACC	0.074
ATAGACCC	0.0762
CGCATGTC	0.105
AACGCCTG	0.0733
CCATGTAG	0.0836
TACATGTA	0.0978
CCGAACAA	0.0756
CATGACCA	0.0957
GCATGTCA	0.0972
CGATTGCA	0.0745

Sequence	binding signal [normalized occupancy]
ATGCGCAG	0.0789
GAAGTGCA	0.0728
ATAAGTAA	0.0793
ATTGGCAG	0.0726
GATGTGGA	0.0847
GTGCCCTA	0.0772
AGCATATG	0.103
ACCGGTAG	0.0719
CCGTGTCG	0.075
CGCACGAG	0.107
GAACACGC	0.108
GTGTGGTA	0.0868
TCACACGA	0.0859
CACTTTTA	0.0728
CGTGAAGA	0.0801
CAGGCCTG	0.0765
AGTGTGTA	0.0806
CCCCCCCA	0.0901
AGAGCATA	0.0815
CACGTGCA	0.588
GACACCCA	0.0749
TCACGTAA	0.086
AAGCATAG	0.0734
CCCCGTTA	0.0766

Sequence	binding signal [normalized occupancy]
AACCCCTC	0.0767
AGGTGTTA	0.0801
GTCAGCAC	0.0806
AAACCTTA	0.0742
GACGCGAA	0.0735
AGATGGAA	0.0827
AGACATGA	0.0878
CGCACCAA	0.0722
AATGCGTA	0.0846
GGGTGCAA	0.0755
CCACACAA	0.0772
ATCCACAT	0.0977
AAAACATA	0.0798
ATAGCTTC	0.074
ATGTGATA	0.0999
TCACGAAA	0.0755
CATGCTAC	0.0953
ACATATGG	0.0977
CGTGGGAC	0.096
ACCGTGTC	0.072
ACCACGGA	0.0736
TCACGCAA	0.0764
CATGACCG	0.0795
CGGCACAA	0.0773

Sequence	binding signal [normalized occupancy]
ACCATATC	0.0845
AACGCGCA	0.078
GTTCCACA	0.0784
GAATTATA	0.0789
AAACACGA	0.0848
CGCATGCA	0.122
TAGGACTA	0.0732
GATGCTTA	0.0759
GAGTCTGA	0.0726
ACGCGTCA	0.0796
GGCATGTA	0.0812
CATTTTAC	0.0853
AGGACATA	0.0758
ACACGAGT	0.0979
CCGAGAGA	0.0728
ATACGTAT	0.0856
AACCATGC	0.106
GTTACTTA	0.0751
AAAATAGG	0.076
TATGCTAA	0.0798
CCGATGAC	0.0747
ACCAGAAC	0.0763
CCACGCCG	0.0985
ATATGTTC	0.0831

Sequence	binding signal [normalized occupancy]
ATGTAGGC	0.0776
GAGCACAA	0.0775
CACCATGA	0.0873
GTACGTTA	0.0781
GTTCTCCA	0.0767
AGTGCATG	0.0988
AACCTAAC	0.0728
ATGAGAAA	0.0743
ATGCATGG	0.0969
CATGTTTC	0.0831
AATGGGAA	0.0775
GAGGGGAA	0.0755
GGTCCCGA	0.0733
ACATGTCC	0.0918
AACCCGTG	0.0816
ATGACGTG	0.0885
CGCCACAA	0.076
ACTGCACT	0.0733
CCACGGGC	0.076
ACGTGCAA	0.098
CGCGCGTC	0.075
AGGTGGGG	0.0822
ATTGAAAT	0.0772
TATGCGCA	0.0804

Sequence	binding signal [normalized occupancy]
CATGCGTC	0.113
CATATGCC	0.095
CCCGTGAG	0.0759
ACGCATGA	0.102
TACGTGCA	0.0875
CAACCGTC	0.075
CCGAGTGC	0.0748
GGTGTTCA	0.0754
CCTAGTGC	0.0733
CATACACC	0.0901
AGCACGCA	0.0909
GCAACAGA	0.0747
ACGCCACA	0.0778
AAATGGGT	0.0763
TCTTGTAA	0.0718
GGAATCCC	0.0772
ACCACGGC	0.0743
CAGGTGTA	0.0957
GCTTAGAC	0.0762
GAATGCGC	0.075
CCCATCTA	0.0745
CCCGTGCG	0.0872
CGCGTAAC	0.0752
